PubChem BioAssay (NCATS)
“And” between values parts separate entries of the source, which are not always exact repeats. Equal values may be shown once. Inconclusive results are not listed. The source made the active and inactive calls. Calls come from the whole dose curve; as a rule, active = well fitted curve in the direction sought with a large enough effect; inconclusive = small, poorly fitted or top-dose-only effect, or another doubt; inactive = no such curve, though single readings can be large; an effect the other way counts as inactive or inconclusive.

Key:
[1] = qHTS to identify inhibitors of the type 1 interferon - major histocompatibility complex class I in skeletal muscle: primary screen against the NCATS LOPAC collection (AID 1347405);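 note: human myoblasts with HiBiT tag on endogenous HLA-B stimulated by IFN-beta; lytic HiBiT luminescence reporting HLA-B protein level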; note: potency is the fitted concentration of half-maximal effect
In short: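 IFN-beta-stimulated (4 ng/ml) HLA-B HiBiT knock-in myoblasts, compound-treated 24 hrs up to 46 uM final; signal via LgBiT complementation and furimazine luminescence.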

[2] = qHTS for inhibitors of adenylyl cyclases using a fission yeast platform: a pilot screen against the NCATS LOPAC library (AID 1347410);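 note: plate controls were DMSO vehicle for no effect and DPI positive control for full effect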
In short: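 GFP from fbp1-GFP reporter, read by Acumen laser cytometry, indicates AC inhibition in fission yeast expressing AC9, GNAS and PDE4D2. Cells grown 18 h in the dark at 30C with compounds, final up to 57 uM.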

[3] = qHTS to identify inhibitors of the type 1 interferon - major histocompatibility complex class I in skeletal muscle: primary screen against the NCATS Mechanism Interrogation Plate v5.0 (MIPE) Libary (AID 1347411); note: nearly all actives have a fitted effect of over 65% in size; note: potency is the fitted concentration of half-maximal effect
In short: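 IFN-beta-driven (4 ng/ml) HLA-B-HiBit expression in CRISPR-tagged C25cl48 myoblasts; compounds 11-pt, 1:3, max 46 uM, 24 hr exposure; lytic NanoLuc complementation luminescence.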

[4] = target: Protein phosphatase 1D (Homo sapiens) (UniProt O15297); experiment: RapidFire Mass Spectrometry qHTS Assay for Modulators of WT P53-Induced Phosphatase 1 (WIP1) (AID 1347424);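 note: amount of dephosphorylated VEPPL-S-QETFS peptide product formed by WIP1; series mostly up to about 63 µM; plate controls were DMSO wells for no effect and GSK830371 inhibitor control at 10 µM for full effect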
Sequence of Protein phosphatase 1D (Homo sapiens) (O15297 whole entry, looked up): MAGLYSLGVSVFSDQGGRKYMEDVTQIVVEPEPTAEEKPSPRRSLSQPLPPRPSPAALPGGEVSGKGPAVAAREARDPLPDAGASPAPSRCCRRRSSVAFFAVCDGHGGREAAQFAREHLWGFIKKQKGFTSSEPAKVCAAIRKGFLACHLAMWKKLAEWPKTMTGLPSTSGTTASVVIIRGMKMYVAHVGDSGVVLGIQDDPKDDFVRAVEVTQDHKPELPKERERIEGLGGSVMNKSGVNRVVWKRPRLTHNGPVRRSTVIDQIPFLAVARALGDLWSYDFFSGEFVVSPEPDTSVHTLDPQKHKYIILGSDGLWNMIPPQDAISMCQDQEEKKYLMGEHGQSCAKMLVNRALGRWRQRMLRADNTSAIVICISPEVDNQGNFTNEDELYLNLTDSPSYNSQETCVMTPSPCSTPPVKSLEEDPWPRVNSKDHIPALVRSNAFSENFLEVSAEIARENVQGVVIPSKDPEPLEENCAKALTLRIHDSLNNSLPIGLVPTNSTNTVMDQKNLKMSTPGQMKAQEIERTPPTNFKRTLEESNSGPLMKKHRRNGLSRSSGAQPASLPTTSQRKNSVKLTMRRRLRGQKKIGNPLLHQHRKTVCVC
In short: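 RapidFire mass spectrometry measured dephosphorylated peptide after 5 min room-temperature reaction of 2 uM VEPPL-pS-QETFS with 10 nM WIP1 (50 mM Tris-HCl pH 7.5, 30 mM MgCl2, 0.1 mM EGTA, BSA), following 1 hr compound preincubation; 1 uM isotope-labelled product standard.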

[5] = target: Protein phosphatase 1D (Homo sapiens) (UniProt O15297); experiment: Rhodamine-PBP qHTS Assay for Modulators of WT P53-Induced Phosphatase 1 (WIP1) (AID 1347425); note: % of control where 0% means no effect
In short: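 WIP1 (5 nM final) was preincubated with compound for 1 hour at room temperature. It then dephosphorylated 10 uM VEPPL-pS-QETFS peptide in Tris-HCl pH 7.5 with 30 mM MgCl2. Released Pi was detected by 10 uM Rh-PBP fluorescence (ex 525/em 598 nm) read at 1-min intervals for 11 min, as delta f1 - f0.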

[6] = Validation qHTS assay for inhibitors of Activation Induced Cytidine Deaminase (AID): UDG Counterscreen signal (AID 1347427); note: 0% is about no effect
In short: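 Fluorescence at 560 nm excitation, 665 nm emission reports UDG signal after 250 mM NaOH (2x) addition and 30 min. Enzymes (AID 1 uM, UDG 2 U/mL, at 4/3x) preincubated 10 min with compound, then 4 h with 4x 250 nM DJC20/DJC23 substrate at room temperature.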

[7] = target: Single-stranded DNA cytosine deaminase (Homo sapiens) (UniProt Q9GZX7); experiment: Validation qHTS assay for inhibitors of Activation Induced Cytidine Deaminase (AID): AID signal (AID 1347429); note: % is set by controls: 0 for no effect and ±100 for the full control effect
Sequence of Single-stranded DNA cytosine deaminase (Homo sapiens) (Q9GZX7 whole entry, looked up): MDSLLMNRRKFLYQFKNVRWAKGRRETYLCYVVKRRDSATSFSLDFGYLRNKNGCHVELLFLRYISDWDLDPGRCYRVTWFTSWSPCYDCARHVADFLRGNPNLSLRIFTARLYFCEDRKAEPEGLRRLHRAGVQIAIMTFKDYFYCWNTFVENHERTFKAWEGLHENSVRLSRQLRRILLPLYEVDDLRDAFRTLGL
In short: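 Compounds (up to 114 uM final) are tested against AID plus UDG using DJC20/DJC23 FRET substrate. Reactions incubate 4 hr at room temperature, receive NaOH for 30 min, and are read at Ex 540/Em 590 nm.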

[8] = Primary qHTS for inhibitors of La Crosse Virus (LACV) - induced cell death in SH-SY5Y cells (AID 1508616);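 note: top concentration of the series differs between compounds; 0% = infected DMSO wells and 100% = uninfected DMSO wells; higher means more rescue of cells from virus-induced death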
In short: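 Screening measures cell viability in LACV-infected SH-SY5Y cultures. Compound was added before virus (0.01 MOI), and ATP was detected by luminescence 6 days later.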

[9] = target: Calcium and integrin-binding protein 1 (Homo sapiens) (UniProt Q99828); experiment: Validation qHTS for Identification of Calcium Integrin Binding protein 1 (CIB1) Competitor (AID 1508618); note: % is set by controls: 0 for no effect and ±100 for the full control effect
Sequence of Calcium and integrin-binding protein 1 (Homo sapiens) (Q99828 whole entry, looked up): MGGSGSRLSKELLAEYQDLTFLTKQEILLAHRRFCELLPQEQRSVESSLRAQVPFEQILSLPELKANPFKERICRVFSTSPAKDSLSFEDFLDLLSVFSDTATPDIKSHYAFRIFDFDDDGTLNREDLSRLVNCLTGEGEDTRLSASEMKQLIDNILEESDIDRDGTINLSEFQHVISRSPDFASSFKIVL
In short: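 Fluorescence polarization with 1 uM CIB1-GST and 100 nM FITC-alphaIIb peptide in HEPES pH 7.4, NaCl, 5 mM CaCl2, Tween20. Compounds at up to 114 uM final, preincubated with protein 15 min; read after 15 min more at RT.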

[10] = target: Calcium and integrin-binding protein 1 (Homo sapiens) (UniProt Q99828); experiment: Primary qHTS for Identification of Calcium Integrin Binding Protein 1 (CIB1) Competitor (AID 1508620);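 note: GST tagged CIB1 binding a fluorescein labelled alphaIIb integrin peptide tracer; top concentration of the series differs between compounds; % is set by controls: 0 for no effect and ±100 for the full control effect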
In short: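 CIB1-GST (1 uM final) and compound incubated 15 min at room temperature before adding FITC-alphaIIb peptide tracer (100 nM final). Competition for binding read by fluorescence polarization (ex 480, em 540) after another 15 min at room temperature.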

[11] = Primary qHTS for small molecule stabilizers of the endoplasmic reticulum resident proteome: Secreted ER Calcium Modulated Protein (SERCaMP) assay (AID 1508630); note: % is set by controls: 0 for no effect and ±100 for the full control effect
In short: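 The SH-SY5Y reporter protocol was run at 3 concentrations up to 38.3 uM (primary) or 11 concentrations (follow-up): 16 h compound, 100 nM thapsigargin for 4 h, then extracellular luciferase luminescence.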

[12] = qHTS to identify inhibitors of the type 1 interferon - major histocompatibility complex class I in skeletal muscle: primary screen against the NCATS Pharmaceutical Collection (AID 1347407)
In short: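 Compounds […] were added to CRISPR-engineered HLA-B-HiBiT C25cl48 human myoblasts with 4.0 ng/ml IFN-beta. After 24 hrs at 37 C, cells were lysed and HiBiT luminescence measured.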

[13] = Cell Viability qHTS for small molecule stabilizers of the endoplasmic reticulum resident proteome (AID 1508629); conditions: cell viability counter-screen, 100 nM thapsigargin for final 4 h;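 note: compound exposure about 46 h in total before the viability read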; note: potency is the fitted concentration of half-maximal effect
[14] = Confirmatory qHTS for small molecule stabilizers of the endoplasmic reticulum resident proteome: Secreted ER Calcium Modulated Protein (SERCaMP) assay (AID 1508628); note: nearly all actives have a fitted effect of over 40% in size; note: potency is the fitted concentration of half-maximal effect
In short: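 GLuc-SERCaMP-expressing SH-SY5Y cells, pretreated 16 h with compound, are challenged with thapsigargin to empty ER calcium stores; after 4 h, coelenterazine is added directly to the medium and luminescence is imaged.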

CC(C)C(=O)Nc1ccc([N+](=O)[O-])c(C(F)(F)F)c1
inactive: Potency [1] | outcome [2] | Potency [3] | Potency [4] | outcome [5] | Potency [6] | Potency [7] | Potency [8] | Potency [9] | Potency [10] | Potency [11]

O=c1c(O)c(-c2ccc(O)c(O)c2)oc2cc(O)cc(O)c12
inactive: Potency [12] | outcome [2] | Potency [3] | Potency [4] | Potency [6] | Potency [7] | Potency [8] | Potency [10] | max response [13] -19.3% and 6.63% and -20.3%

O=c1c(-c2ccc(O)cc2)coc2cc(O)cc(O)c12
inactive: outcome [2] | Potency [4] | outcome [5] | Potency [6] | Potency [7] | Potency [8] | Potency [9] | Potency [10]
active: Potency [1] 17.8 µM | Potency [3] 9.51 µM

COc1ccc(CCN(C)CCCC(C#N)(c2ccc(OC)c(OC)c2)C(C)C)cc1OC (configuration not stated)
inactive: outcome [2] | Potency [4] | outcome [5] | max response [13] -5.84%
active: Potency [14] 20 µM

Cc1cn([C@H]2C[C@H](N=[N+]=[N-])[C@@H](CO)O2)c(=O)[nH]c1=O
inactive: Potency [4] | outcome [5] | Potency [8] | Potency [10]

COc1cc2nc(N3CCN(C(=O)C4COc5ccccc5O4)CC3)nc(N)c2cc1OC (configuration not stated)
inactive: Potency [1] | outcome [2] | Potency [4] | outcome [5] | Potency [6] | Potency [7] | Potency [8] | Potency [9] | Potency [10] | Potency [11]

COc1ccc2c(c1)c(CC(=O)O)c(C)n2C(=O)c1ccc(Cl)cc1
inactive: Potency [6] | Potency [7] | Potency [8] | Potency [9] | Potency [10] | Potency [11]

OCCN1CCN(CCCN2c3ccccc3Sc3ccc(C(F)(F)F)cc32)CC1
inactive: Potency [12] | outcome [2] | Potency [4] | outcome [5] | Potency [6] | Potency [7] | Potency [8] | Potency [10]

CS(=O)(=O)Nc1ccc([N+](=O)[O-])cc1Oc1ccccc1
inactive: Potency [12] | outcome [2] | Potency [4] | outcome [5] | Potency [6] | Potency [7] | Potency [8] | Potency [11]

Cn1c(=O)c2c(ncn2C)n(C)c1=O
inactive: Potency [4] | outcome [5] | Potency [6] | Potency [7] | Potency [8] | Potency [14] | max response [13] 8.95% [middle of 5 runs] | Potency [11]

CN1C2CCC1CC(OC(=O)C(CO)c1ccccc1)C2 (configuration not stated)
inactive: outcome [2] | Potency [8] | Potency [9] | max response [13] -15.7% and 13.4%
active: Potency [14] 39.8 µM

COc1cc2nc(N3CCN(C(=O)c4ccco4)CC3)nc(N)c2cc1OC
inactive: outcome [2] | Potency [4] | outcome [5] | Potency [8] | Potency [9] | Potency [10] | Potency [11]

CCC1(c2ccccc2)C(=O)NCNC1=O
inactive: Potency [4] | outcome [5] | Potency [8] | Potency [9] | Potency [10]

O=C1Cc2cc(CCN3CCN(c4nsc5ccccc45)CC3)c(Cl)cc2N1
inactive: Potency [12] | outcome [2] | Potency [4] | outcome [5] | Potency [6] | Potency [7] | Potency [8] | Potency [9] | Potency [10]

Cc1ccccc1N1C(=O)c2cc(S(N)(=O)=O)c(Cl)cc2NC1C (configuration not stated)
inactive: Potency [12] | Potency [3] | Potency [4] | outcome [5] | Potency [6] | Potency [7] | Potency [8] | Potency [10] | Potency [11]

O=C(Nc1ccc([N+](=O)[O-])cc1Cl)c1cc(Cl)ccc1O
inactive: Potency [12] | outcome [2] | Potency [3] | Potency [4] | outcome [5] | Potency [6] | Potency [7] | Potency [8] | Potency [10] | Potency [14] | Potency [11]
active: Potency [13] 5.01 µM

O=C(C1CCCCC1)N1CC(=O)N2CCc3ccccc3C2C1 (configuration not stated)
inactive: Potency [4] | outcome [5] | Potency [8] | Potency [9] | Potency [10] | Potency [11]

CC(COc1ccccc1)N(CCCl)Cc1ccccc1 (configuration not stated)
inactive: Potency [12] | Potency [3] | Potency [4] | outcome [5] | Potency [6] | Potency [7] | Potency [8] | Potency [10]

CC#C[C@]1(O)CC[C@H]2[C@@H]3CCC4=CC(=O)CCC4=C3[C@@H](c3ccc(N(C)C)cc3)C[C@@]21C
inactive: Potency [12] | outcome [2] | Potency [3] | Potency [4] | outcome [5] | Potency [6] | Potency [7] | Potency [8] | Potency [9] | Potency [10] | Potency [11]

Clc1ccccc1C(c1ccccc1)(c1ccccc1)n1ccnc1
inactive: outcome [2] | Potency [4] | outcome [5] | Potency [6] | Potency [7] | Potency [8] | Potency [10]

COc1cc2c(c(OC)c1OC)-c1ccc(OC)c(=O)cc1[C@@H](NC(C)=O)CC2
inactive: Potency [12] | outcome [2] | Potency [4] | outcome [5] | Potency [6] | Potency [7] | Potency [8] | Potency [9] | Potency [10]

CN(C)C(=N)N=C(N)N
inactive: Potency [12] | Potency [4] | outcome [5] | Potency [8] | Potency [10]
